Assay [1] deals with M-phase phosphoprotein 8 (Homo sapiens) (UniProt Q99549). As to the kind of experiment: qHTS Validation Assay for Inhibitors for MPP8 Chromodomain Interactions with Methylated Histone Tails (AID 488949).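 Note: AlphaScreen signal from MPP8 chromodomain bound to biotinylated H3K9me3 peptide; top concentration of the series differs between compounds; % is set by controls: 0 for no effect and ±100 for the full control effect; nearly all actives have a fitted effect of over 55% in size.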 The method in brief: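 AlphaScreen proximity signal from streptavidin donor and Ni-chelate acceptor beads (10 ug/mL each) reported binding of MPP8 to trimethyl-K9 H3(1-18) peptide, both at 50 nM. The complex formed 30 min before a 30 min compound exposure at room temperature, in PBS pH 7.4.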
A general note: Quantitative high-throughput screening tests each substance at several concentrations.

For assay [2], the target named is Chromobox protein homolog 1 (Homo sapiens) (UniProt P83916). As to the kind of experiment: qHTS Validation Assay for Inhibitors of HP1-beta Chromodomain Interactions with Methylated Histone Tails (AID 488953).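 Note: loss of AlphaScreen luminescence from HP1-beta binding biotinylated H3K9me3 peptide; series mostly up to about 110 µM; % is set by controls: 0 for no effect and ±100 for the full control effect; nearly all actives have a fitted effect of over 50% in size.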 The method in brief:
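AlphaScreen proximity readout: streptavidin donor and Ni-chelate acceptor beads, 10 ug/mL final, 30 min dark, RT. Complex of 50 nM HP1-beta and 50 nM b-H3(1-18)K9me3 formed 30 min, then compound-treated 30 min; PBS pH 7.4/0.01% Tween-20.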

Assay [3] deals with Methanococcus maripaludis chaperonin (MmCpn) (UniProt Q6LX38). The assay can be described thus: High-Throughput Screening for Modulators of Cytosolic Chaperonin Activity: MmCpn Primary Screen (AID 488978).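 Note: 50 nM MmCpn enzyme hydrolysing 30 µM ATP at 37 °C; 0% is about no effect.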 In a few lines:
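ATPase activity of 50 nM MmCpn was assayed with 30 uM ATP, 10 minutes at 37C, after a 5 min compound preincubation at room temperature. ADP production was read as HTRF emission at 590 and 665 nm.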

For assay [4], the target named is Transient receptor potential cation channel subfamily V member 1 (Homo sapiens) (UniProt Q8NER1). The assay can be described thus: HTS Assay for Compounds that Act as Enhancers of the Vanilloid Receptor 1 (AID 488979). Note: 0% is about no effect. The method in brief: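 Calcium influx kinetics via Fluo-8 (480/520 nm) in TRPV1-expressing cells, 2000/well cultured overnight at 35.5C. Compound-alone read 3 min (agonist phase), followed by EC20 capsaicin challenge for 2 min (enhancer phase).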

Assay [5] concerns the target Thyrotropin receptor (Homo sapiens) (UniProt P16473). As to the kind of experiment: qHTS Assay for Antagonists of the Thyroid Stimulating Hormone Receptor (AID 488980). Note: series mostly up to about 58 µM; 0% is about no effect. The method in brief: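 Inhibition of cAMP raised by EC80 TSH (4 nM final) was read by HTRF, with lysate cAMP competing against cAMP-d2 for cryptate antibody after 30 min at room temperature. The cells were transfected HEK293 held in phosphodiesterase inhibitor RO 20-1724 at 70 uM.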

Assay [6] has as its target D(1A) dopamine receptor (Homo sapiens) (UniProt P21728). As to the kind of experiment: HTS Assay for Allosteric Agonists of the Human D1 Dopamine Receptor: Primary Screen for Agonists (AID 488981). Note: 0% is about no effect. In a few lines: (§1)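 Calcium flux in an inducible, force-coupled HEK293 Trex D1 line (overnight at 30 C): agonist mode is the 180 s kinetic read after compound; potentiator mode is the following 180 s read after dopamine at EC20.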

Assay [7] has the same target. As to the kind of experiment: HTS Assay for Allosteric Agonists of the Human D1 Dopamine Receptor: Primary Screen for Potentiators (AID 488982). Note: 0% is about no effect. In a few lines:
as §1

Assay [8] shares this target. The assay can be described thus: HTS Assay for Allosteric Agonists of the Human D1 Dopamine Receptor: Primary Screen for Antagonists (AID 488983).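 Note: calcium flux response to an EC80 dopamine challenge measured with no-wash dye; nearly all actives have a fitted effect of over 65% in size.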 Note: potency is the fitted concentration of half-maximal effect. In a few lines: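 Calcium flux readout, no-wash dye, inducible HEK293 T-REx D1 line (force-coupled). Compound added after 10 s baseline, 180 s kinetic read; then dopamine at EC80, further 180 s read.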
Assay [9] is described as follows: Validation screen for small molecules that induce genotoxicity in human embryonic kidney (HEK293T) cells expressing luciferase-tagged ELG1 (AID 493106). Note: 0% is about no effect. In a few lines:
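qHTS format; 2,000 HEK293T ELG1-luc cells/well; 23 nL compound via pin tool; 16 hr, 37 °C/5% CO2; ONE-Glo, 30 min RT; luminescence read.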

The target in assay [10] is ATPase family AAA domain-containing protein 5 (Homo sapiens) (UniProt Q96QE3). As to the kind of experiment: Validation screen for small molecules that inhibit ELG1-dependent DNA repair in human embryonic kidney (HEK293T) cells expressing luciferase-tagged ELG1 (AID 493107).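 Note: cells co-treated with the DNA-damaging agent 5-fluorouridine alongside compound; series mostly up to about 46 µM; % is set by controls: 0 for no effect and ±100 for the full control effect; inhibitors lower the ELG1-luciferase luminescence signal; nearly all actives have a fitted effect of over 70% in size.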 In a few lines: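 ELG1-luciferase HEK293T reporter; 5-fluorouridine + compound/DMSO, 16 hr, 37 °C, 5% CO2; ONE-Glo 30 min RT; luminescence read, qHTS format.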

The target of assay [11] is Thyrotropin-releasing hormone receptor (Homo sapiens) (UniProt P34981). The assay can be described thus: qHTS for Small Molecule Agonists and Allosteric Enhancers of Human TRH Receptor: Validation Screen for Agonists (AID 493127;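 active = calcium activation more than 3 SD above the typical response in the agonist read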;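 note: intracellular calcium rise by fluo-8 fluorescence before TRH EC20 addition; 0% is about no effect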). To be noted: TRH receptor agonist cell assay; at 2 µM; stronger effect = higher value. In a few lines:
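Read-out: intracellular calcium release measured kinetically by FDSS (fluo-8, ex 480/em 530 nm), 1 reading/s after a 10-cycle baseline. TRHR cells, 2000/well, cultured 18 h at 33.5C, dye-loaded at room temp. Compound-evoked positive calcium signal flags agonists.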

Assay [12] in a line: qHTS for Inhibitors of Cell Surface uPA Generation: Validation Assay (AID 493164).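 Note: RAW 264.7 macrophage cells exposed to compound for 18 h; 0% is about no effect.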 In a few lines: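 Compounds are titrated over seven points (2.45 nM–38.3 uM final) onto pre-plated RAW 264.7 cells and incubated for 18 h. Retained intracellular ATP, measured with ATP-Lite, indicates blocked lethal factor entry.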
Assay [13] concerns the target Galactokinase (Homo sapiens) (UniProt P51570). As to the kind of experiment: qHTS Validation Assay for Inhibitors of Human Galactokinase (GALK) (AID 493189). Note: 0% is about no effect. The method in brief:
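Inhibition was measured as remaining ATP, detected by luciferase luminescence after a 1 h room-temperature reaction. Final conditions: 5 nM GALK, 100 uM galactose, 35 uM ATP, pH 8.0 HEPES buffer.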

Assay [14] in a line: Validation screen for small molecules that induce DNA re-replication in SW480 colon adenocarcinoma cells (AID 504364). Note: 0% is about no effect. In a few lines: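 Read-out: total Hoechst intensity of nuclei by fluorescence scanning imager; hits raise the fraction of nuclei with elevated DNA content. Cells received compound for 48 hr at 37 C before a 40 min stain.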
In assay [15] the target is Peptidyl-prolyl cis-trans isomerase NIMA-interacting 1 (Homo sapiens) (UniProt Q13526). As to the kind of experiment: qHTS Validation Assay to Find Inhibitors of Pin1 (AID 504536; active = well fitted inhibition curve with a large enough effect in the polarisation, with a control signal flat, not every such curve was filed as active; the % refers to the polarisation;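 note: 0% = full Pin1 enzyme wells and -100% = no-enzyme wells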). In a few lines:
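Fluorescence polarization competition: compounds (titration) displace HiFluor-488-labeled Pin1-1b peptide from Pin1 (0.3 uM final) in pH 7.5 HEPES buffer with DTT, 10 min at room temperature; %Activity normalized to no-enzyme wells, curves fitted.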

Assay [16] deals with Phosphoglycerate kinase, glycosomal (Trypanosoma brucei brucei) (UniProt P07378). As to the kind of experiment: qHTS Validation Assay to Find Inhibitors of Phosphoglycerate Kinase (AID 504547).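 Note: control wells lack PGK and mark full inhibition.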 The method in brief:
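Luminescence end-point (Kinase-Glo Plus, 10 min) after a 60 min room-temperature coupled reaction. GAPDH at 100nM final supplies 1,3-BPG to PGK. Buffer: 100mM TEA pH 7.6, 5mM MgCl2, 0.01% Tween-20. Wells lacking PGK served as controls.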

The target in assay [17] is phosphoglycerate mutase (Leishmania major) (UniProt Q4Q090). The assay can be described thus: qHTS Validation Assay to Find Inhibitors of Phosphoglycerate Mutase (AID 504548). Note: series mostly up to about 58 µM; % is set by controls: 0 for no effect and ±100 for the full control effect. The method in brief:
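Lm PGAM 1.25nM final; 100 mM TEA pH 7.6, 5 mM MgCl2, 0.01% Tween-20; 45 min RT; Kinase-GloPlus, 10 min; end-point luminescence. Enzyme-free wells as negative controls.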

The target in assay [18] is Ubiquitin carboxyl-terminal hydrolase 1 (Homo sapiens) (UniProt O94782). The assay can be described thus: Inhibitors of USP1/UAF1: Pilot qHTS (AID 504865).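 Note: rhodamine fluorescence freed from ubiquitin-rhodamine substrate followed over time; top concentration of the series differs between compounds; % is set by controls: 0 for no effect and ±100 for the full control effect; nearly all actives have a fitted effect of over 35% in size.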 In a few lines: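 Deubiquitinase activity followed as kinetic rhodamine fluorescence release from 150 nM Ub-Rho. 1 nM USP1/UAF1 with compound, after 15 min room-temperature preincubation, in HEPES pH 7.8 buffer containing TCEP, EDTA, BSA and Tween-20.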

Assay [19] has as its target ATP-dependent 6-phosphofructokinase (Trypanosoma brucei brucei) (UniProt O15648). As to the kind of experiment: qHTS Assay to Find Inhibitors of T. brucei phosphofructokinase: hit validation (AID 492961).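 Note: luminescence reports ADP formed as PFK phosphorylates fructose-6-phosphate with ATP; series mostly up to about 51 µM; % is set by controls: 0 for no effect and ±100 for the full control effect.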 The method in brief:
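In this biochemical qHTS validation, titrated compounds were tested against 1.25 nM PFK with 0.1 mM ATP and 0.5 mM F6P. Percent activity came from controls lacking or containing enzyme.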

Assay [20] in a line: Nrf2 qHTS screen for inhibitors: Validation (AID 493153; active = well fitted inhibition curve with a large enough effect in the main read-out, with a control signal flat, not every such curve was filed as active). To be noted: Potency: luciferase luminescence; viability change: measured here: cytotoxicity max response. The method in brief: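 Concentration-response test in A549 ARE_Fluc reporter cells (5% FBS OPTI-MEM), compound exposure 18-24 h at 37°C, 5% CO2. Cell viability measured first by CellTiter-Fluor fluorescence; ARE-driven luciferase luminescence then measured as Nrf2 activity.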

Results filed as inconclusive are left out. Calls of active or inactive are those of the source. Unless noted, calls come from the whole dose curve; as a rule, active = well fitted curve in the direction sought with a large enough effect; inconclusive = small, poorly fitted or top-dose-only effect, or another doubt; inactive = no such curve, though single readings can be large; an effect the other way counts as inactive or inconclusive.

Sequence of M-phase phosphoprotein 8 (Homo sapiens) (Q99549 whole entry, looked up): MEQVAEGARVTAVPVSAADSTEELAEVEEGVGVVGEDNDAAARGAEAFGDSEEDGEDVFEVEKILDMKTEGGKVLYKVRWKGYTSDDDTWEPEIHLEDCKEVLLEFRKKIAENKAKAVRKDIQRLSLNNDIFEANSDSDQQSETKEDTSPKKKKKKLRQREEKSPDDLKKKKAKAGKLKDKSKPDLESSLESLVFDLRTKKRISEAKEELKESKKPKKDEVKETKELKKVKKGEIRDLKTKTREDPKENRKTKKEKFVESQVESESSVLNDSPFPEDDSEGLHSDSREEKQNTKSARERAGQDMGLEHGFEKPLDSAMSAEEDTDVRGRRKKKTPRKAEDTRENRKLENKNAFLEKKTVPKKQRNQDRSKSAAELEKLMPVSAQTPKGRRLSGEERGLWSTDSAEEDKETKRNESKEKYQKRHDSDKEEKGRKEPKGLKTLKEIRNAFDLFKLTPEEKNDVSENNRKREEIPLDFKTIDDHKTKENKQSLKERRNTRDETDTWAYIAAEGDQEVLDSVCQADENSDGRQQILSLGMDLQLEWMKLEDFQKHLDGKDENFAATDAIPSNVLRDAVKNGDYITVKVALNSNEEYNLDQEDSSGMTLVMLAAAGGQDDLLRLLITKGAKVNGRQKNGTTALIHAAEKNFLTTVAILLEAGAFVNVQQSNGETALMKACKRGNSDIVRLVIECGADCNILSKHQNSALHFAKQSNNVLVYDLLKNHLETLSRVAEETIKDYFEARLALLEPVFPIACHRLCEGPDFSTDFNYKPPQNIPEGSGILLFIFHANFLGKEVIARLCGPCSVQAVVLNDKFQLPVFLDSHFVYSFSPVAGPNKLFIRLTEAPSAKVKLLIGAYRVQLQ
Sequence of Methanococcus maripaludis chaperonin (MmCpn) (Q6LX38 1-543): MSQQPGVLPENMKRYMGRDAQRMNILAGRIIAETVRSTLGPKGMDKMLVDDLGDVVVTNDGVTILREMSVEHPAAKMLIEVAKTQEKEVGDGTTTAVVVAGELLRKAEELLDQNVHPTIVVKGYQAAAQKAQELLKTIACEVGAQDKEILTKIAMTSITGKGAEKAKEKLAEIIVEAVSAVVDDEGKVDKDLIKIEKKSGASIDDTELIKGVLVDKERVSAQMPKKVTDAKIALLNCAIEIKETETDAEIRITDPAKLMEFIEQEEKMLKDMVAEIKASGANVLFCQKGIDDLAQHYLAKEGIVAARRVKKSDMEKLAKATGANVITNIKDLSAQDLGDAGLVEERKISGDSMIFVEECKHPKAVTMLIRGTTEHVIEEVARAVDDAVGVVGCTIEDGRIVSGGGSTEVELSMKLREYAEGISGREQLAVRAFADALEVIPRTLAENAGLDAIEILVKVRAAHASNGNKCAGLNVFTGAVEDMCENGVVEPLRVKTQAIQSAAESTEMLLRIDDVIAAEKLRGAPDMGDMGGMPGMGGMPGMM
Sequence of ATPase family AAA domain-containing protein 5 (Homo sapiens) (Q96QE3 whole entry, looked up, the tested form may be a part): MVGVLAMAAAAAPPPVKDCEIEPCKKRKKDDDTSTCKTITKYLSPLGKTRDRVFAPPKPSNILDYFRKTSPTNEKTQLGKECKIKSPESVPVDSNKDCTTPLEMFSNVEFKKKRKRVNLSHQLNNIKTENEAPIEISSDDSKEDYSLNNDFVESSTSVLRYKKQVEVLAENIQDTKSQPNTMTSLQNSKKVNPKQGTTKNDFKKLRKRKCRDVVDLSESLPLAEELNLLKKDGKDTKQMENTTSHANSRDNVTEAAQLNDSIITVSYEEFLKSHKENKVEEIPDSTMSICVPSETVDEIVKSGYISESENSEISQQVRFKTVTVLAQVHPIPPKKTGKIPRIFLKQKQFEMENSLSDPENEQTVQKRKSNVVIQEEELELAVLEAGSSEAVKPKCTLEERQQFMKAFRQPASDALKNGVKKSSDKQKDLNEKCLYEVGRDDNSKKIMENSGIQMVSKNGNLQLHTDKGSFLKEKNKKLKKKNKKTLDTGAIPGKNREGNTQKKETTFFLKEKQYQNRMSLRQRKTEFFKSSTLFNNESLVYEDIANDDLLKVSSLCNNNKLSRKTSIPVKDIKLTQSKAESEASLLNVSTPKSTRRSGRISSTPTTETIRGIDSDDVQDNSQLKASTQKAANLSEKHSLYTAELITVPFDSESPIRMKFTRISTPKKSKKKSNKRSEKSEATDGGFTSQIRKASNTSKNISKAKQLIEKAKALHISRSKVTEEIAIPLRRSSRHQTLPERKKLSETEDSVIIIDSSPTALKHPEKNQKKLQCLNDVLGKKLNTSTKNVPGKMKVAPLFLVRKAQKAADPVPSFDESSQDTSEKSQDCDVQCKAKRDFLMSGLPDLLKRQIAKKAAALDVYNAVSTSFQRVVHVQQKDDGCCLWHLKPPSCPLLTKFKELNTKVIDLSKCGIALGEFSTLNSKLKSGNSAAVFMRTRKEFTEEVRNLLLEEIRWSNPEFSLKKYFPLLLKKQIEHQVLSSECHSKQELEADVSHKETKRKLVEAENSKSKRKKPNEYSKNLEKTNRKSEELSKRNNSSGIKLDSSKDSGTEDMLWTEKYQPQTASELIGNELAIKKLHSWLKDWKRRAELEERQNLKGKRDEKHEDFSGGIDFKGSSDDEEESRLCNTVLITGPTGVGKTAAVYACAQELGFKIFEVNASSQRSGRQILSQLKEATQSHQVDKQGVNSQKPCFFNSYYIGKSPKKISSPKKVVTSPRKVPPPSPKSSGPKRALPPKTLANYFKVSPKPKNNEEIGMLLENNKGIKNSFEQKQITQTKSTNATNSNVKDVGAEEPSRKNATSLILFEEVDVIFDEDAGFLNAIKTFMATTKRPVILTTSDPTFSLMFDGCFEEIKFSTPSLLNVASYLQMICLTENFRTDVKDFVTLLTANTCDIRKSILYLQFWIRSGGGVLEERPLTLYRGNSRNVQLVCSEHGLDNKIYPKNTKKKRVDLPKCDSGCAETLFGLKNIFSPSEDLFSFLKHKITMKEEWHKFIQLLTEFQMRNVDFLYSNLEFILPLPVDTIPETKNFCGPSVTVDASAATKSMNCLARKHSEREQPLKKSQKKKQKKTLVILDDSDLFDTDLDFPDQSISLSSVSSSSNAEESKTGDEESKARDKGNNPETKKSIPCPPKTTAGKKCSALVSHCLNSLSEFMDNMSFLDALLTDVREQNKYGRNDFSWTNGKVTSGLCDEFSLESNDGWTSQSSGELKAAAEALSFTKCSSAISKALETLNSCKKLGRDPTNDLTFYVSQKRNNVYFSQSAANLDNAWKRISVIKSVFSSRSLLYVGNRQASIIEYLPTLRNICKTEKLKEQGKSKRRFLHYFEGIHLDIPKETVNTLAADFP
Sequence of D(1A) dopamine receptor (Homo sapiens) (P21728 whole entry, looked up): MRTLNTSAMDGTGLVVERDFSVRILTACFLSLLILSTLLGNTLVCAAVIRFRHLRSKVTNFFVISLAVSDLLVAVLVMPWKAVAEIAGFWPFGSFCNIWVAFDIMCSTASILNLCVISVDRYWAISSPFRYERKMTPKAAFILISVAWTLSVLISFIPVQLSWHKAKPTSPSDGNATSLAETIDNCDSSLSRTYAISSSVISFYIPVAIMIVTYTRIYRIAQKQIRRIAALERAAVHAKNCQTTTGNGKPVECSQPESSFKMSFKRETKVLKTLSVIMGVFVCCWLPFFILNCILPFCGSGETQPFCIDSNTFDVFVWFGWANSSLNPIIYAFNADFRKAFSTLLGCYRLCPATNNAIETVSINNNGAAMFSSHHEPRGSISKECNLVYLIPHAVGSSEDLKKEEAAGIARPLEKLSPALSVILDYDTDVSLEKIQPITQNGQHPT
Sequence of Ubiquitin carboxyl-terminal hydrolase 1 (Homo sapiens) (O94782 whole entry, looked up): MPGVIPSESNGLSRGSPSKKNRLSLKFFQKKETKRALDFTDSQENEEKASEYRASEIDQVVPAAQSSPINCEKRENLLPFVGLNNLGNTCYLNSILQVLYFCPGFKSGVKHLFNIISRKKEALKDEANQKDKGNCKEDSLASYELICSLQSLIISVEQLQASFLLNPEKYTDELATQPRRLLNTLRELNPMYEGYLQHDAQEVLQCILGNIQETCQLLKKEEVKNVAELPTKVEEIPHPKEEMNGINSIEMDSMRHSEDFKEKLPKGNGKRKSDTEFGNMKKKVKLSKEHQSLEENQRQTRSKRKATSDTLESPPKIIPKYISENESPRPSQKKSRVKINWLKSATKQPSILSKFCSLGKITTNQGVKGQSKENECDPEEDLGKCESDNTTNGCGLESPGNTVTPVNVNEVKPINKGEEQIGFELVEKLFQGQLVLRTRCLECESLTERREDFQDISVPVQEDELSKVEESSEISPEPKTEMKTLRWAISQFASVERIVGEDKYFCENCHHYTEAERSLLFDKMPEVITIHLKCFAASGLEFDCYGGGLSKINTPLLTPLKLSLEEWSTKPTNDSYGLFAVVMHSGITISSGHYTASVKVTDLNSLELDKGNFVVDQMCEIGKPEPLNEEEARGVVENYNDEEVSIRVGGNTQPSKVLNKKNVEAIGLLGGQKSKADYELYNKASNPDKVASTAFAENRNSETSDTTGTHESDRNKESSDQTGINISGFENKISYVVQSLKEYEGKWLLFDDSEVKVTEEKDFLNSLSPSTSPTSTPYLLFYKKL
Sequence of Peptidyl-prolyl cis-trans isomerase NIMA-interacting 1 (Homo sapiens) (Q13526 whole entry, looked up): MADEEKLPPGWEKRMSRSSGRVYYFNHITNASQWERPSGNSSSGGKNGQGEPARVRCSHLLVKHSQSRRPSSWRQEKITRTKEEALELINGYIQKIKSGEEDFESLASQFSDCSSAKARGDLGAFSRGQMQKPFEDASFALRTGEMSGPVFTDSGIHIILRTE
Sequence of Thyrotropin-releasing hormone receptor (Homo sapiens) (P34981 whole entry, looked up): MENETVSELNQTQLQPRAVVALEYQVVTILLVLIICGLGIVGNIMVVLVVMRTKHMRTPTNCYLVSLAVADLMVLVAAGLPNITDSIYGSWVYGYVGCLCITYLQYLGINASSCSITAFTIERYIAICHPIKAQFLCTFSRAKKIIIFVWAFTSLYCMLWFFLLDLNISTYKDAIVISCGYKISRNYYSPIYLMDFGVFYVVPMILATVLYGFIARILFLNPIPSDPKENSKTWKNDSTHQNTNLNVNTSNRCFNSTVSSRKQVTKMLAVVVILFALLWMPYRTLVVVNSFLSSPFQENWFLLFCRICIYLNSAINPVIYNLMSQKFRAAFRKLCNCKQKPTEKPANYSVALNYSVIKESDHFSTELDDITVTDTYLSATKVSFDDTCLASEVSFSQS

For `O=C1CCc2cc(OCCCCc3nnnn3C3CCCCC3)ccc2N1`, the Potency result in assay [1], in assay [2], in [6], in assay [7], in assay [8] and in assay [9] was “inactive” each time. The Potency result in assay [10] and in [18] was “inactive” each time. Further, the compound was classed as inactive in [3], in assay [4], in assay [5], in [12], in assay [13] and in [14]. In addition, the call in assay [15], in assay [16] and in assay [17] was inactive. Also, the activation in assay [11] was 3.38% (inactive).

Regarding `O=c1n(CCCN2CCN(c3cccc(Cl)c3)CC2)nc2ccccn12`, the Potency result in assay [1], in [2], in assay [6], in [7], in assay [9] and in assay [10] was “inactive” in each case. For the same compound, the Potency entry in assay [20] and in [18] was “inactive” each time. Also, the result in [3], in assay [4], in assay [5], in [19], in assay [12] and in [13] was inactive. Besides, the compound was called inactive in assay [14], in assay [15] and in [16]. Also, in [8], the Potency was 11.2 µM (active). In assay [20], the viability change is -3.91%.

Take `Cc1cn[nH]c1`: the Potency result in assay [1], in assay [2], in assay [6], in assay [7], in [8] and in assay [9] was “inactive” throughout. Further, the Potency entry in assay [10], in assay [20] and in [18] was “inactive” each time. The outcome in assay [3], in assay [4], in assay [5], in assay [19], in [12] and in assay [13] was inactive. The compound was classed as inactive in assay [14], in [15] and in assay [16]. Moreover, in [20], the viability change turned out to be 9.47%.

`CC(=O)Oc1ccccc1C(=O)O`: the Potency result in assay [1], in assay [2], in [6], in [7], in [8] and in assay [9] was “inactive” in each case. The Potency result in [10], in assay [20] and in [18] was “inactive” each time. In addition, the compound was classed as inactive in assay [3], in assay [4], in assay [5], in assay [19], in assay [12] and in assay [13]. Moreover, the call in [14], in assay [15] and in assay [16] was inactive. In [20], the viability change is -7.95%.

Turning to `c1ccc([C@H]2CN3CCSC3=N2)cc1`, the Potency entry in [1], in assay [2], in assay [6], in assay [7], in [8] and in assay [9] was “inactive” throughout. Further, the Potency entry in assay [10], in [20] and in assay [18] was “inactive” in each case. For the same compound, the compound was called inactive in assay [3], in assay [4], in [5], in assay [12], in [13] and in [14]. For the same compound, the compound was classed as inactive in [15] and in [16]. For the same compound, the activation in [11] was 0.875% (inactive). The viability change in assay [20] is -0.324%.

As for `CCCCNc1cc(C(=O)O)cc(S(N)(=O)=O)c1Oc1ccccc1`, the Potency result in [1], in assay [2], in [6], in [7], in [8] and in assay [9] was “inactive” each time. In addition, the Potency entry in [20] and in [18] was “inactive” in each case. Also, the call in [3], in assay [4], in assay [5], in assay [19], in [12] and in assay [13] was inactive. Besides, the outcome in [14], in assay [15], in assay [16] and in [17] was inactive. In addition, the activation in [11] is 1.31% (inactive). Also, the viability change in assay [20] is 10.1%.

The record behind these values is PubChem BioAssay (NCATS).
